A selection: hits, their analogues and other compounds. The true share with any hit is near 21%.
Pf growth 96h = P. falciparum growth inhibition at 96 hours; P. falciparum luciferase reporter growth, 96 h; 320,000 tested, 6.9% active; Potency, µM (doses to about 28.7 µM), for the others: at the top dose activity change, negative = inhibition, hits mostly inhibitors; also: potency is read from the fitted curve at half-maximal effect; % is scaled to controls: 0 for no effect and ±100 for the full control effect
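Readout is luminescence from an integrated firefly luciferase in P. falciparum. Red cells, 2% hematocrit and 0.05% parasitemia final, were cultured with compound through two parasite generations (96 hours) at 37 C, 5% CO2.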
Cycloheximide cs = affects cycloheximide protein synthesis inhibition readout, counter-screen; max response, %; 300,000 tested, 12% active; cell reporter, cycloheximide protein synthesis inhibition counterscreen; in the data active = max response mostly above about 13%, no sharp cut-off; inactive = mostly below about 14%; also: read at 38.3 µM for the half of the compounds with a filed dose; 0% is about no effect
AMA1 RON2 block = disrupts binding of P. falciparum AMA1 to RON2 | AlphaScreen AMA1-biotinylated RON2 peptide binding | Potency, µM (titrated, usually from 58.2 µM), for inactives: at the highest dose activity change, negative = inhibition, usual class: inhibitors | 360,000 tested, 0.2% active;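 also: potency is read from the fitted curve at half-maximal effect; 0% = vehicle wells and -100% = peptide control; nearly all actives have a fitted effect of over 45% in size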
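AMA1 (3D7) with his tag at 25 nM final met compounds first, then biotinylated RON2 peptide at 25 nM; detection used donor plus acceptor beads, 10 µg/mL apiece, read by AlphaScreen after 30 min at room temperature.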
Shiga inhibitor = Shiga toxin inhibition. Vero cells, Shiga toxin protein synthesis inhibition reporter. inhibition, % at 38.7 µM. 290,000 tested, 9.2% active. AID 2315; in the data active = inhibition mostly above about 28%, no sharp cut-off; inactive = mostly below about 43%; also: 0% is about no effect
Pf growth 48h = P. falciparum growth inhibition at 48 hours (one generation); P. falciparum luciferase growth in erythrocytes, 48 h; Potency, µM (series often up to 28.7 µM), inactives show at the top dose activity change, negative = inhibition, usual class: inhibitors; 310,000 tested, 5.9% active; AID 504832; also: potency is read from the fitted curve at half-maximal effect; % is scaled to controls: 0 for no effect and ±100 for the full control effect
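Parasite viability was followed by luminescence of a genomically integrated firefly luciferase. Cultures held 0.1% parasitemia at 2% hematocrit (final), incubated under 5% CO2 at 37 C.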
HCV inhibitor = blocks hepatitis C virus. 340,000 tested, 3.4% active. Huh7.5.1 HCVcc-Cre infection, luciferase reporter, 44 h. Potency, µM (series often up to 41.8 µM), for inactives: top-dose activity change, negative = inhibition, hits mostly inhibitors. AID 651820; also: potency is read from the fitted curve at half-maximal effect; % is scaled to controls: 0 for no effect and ±100 for the full control effect
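Seed cells (1,000/well) for 4 h; treat with compound and infect with HCVcc-Cre, moi about 0.5. Incubate 44 h, then detect luciferase activity.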
* hit, by the source's call; ? = inconclusive; / = no result shown; [ ] = dose if it differs, or a comment. Unless noted, calls follow the shape of the dose curve; as a rule, active = well fitted curve in the direction sought with a large enough effect; inconclusive = small, poorly fitted or top-dose-only effect, or another doubt; inactive = no such curve, though single readings can be large; an effect the other way counts as inactive or inconclusive.

SMILES | Pf growth 96h | Cycloheximide cs | AMA1 RON2 block | Shiga inhibitor | Pf growth 48h | HCV inhibitor
COc1ccc(C(=O)NCCCc2nc3ccccc3n2Cc2ccccc2C)cc1OC | 9.3µM* | -5 | -10% | -10 | ? | ?
O=c1[nH]c2cc3c(cc2cc1CN(Cc1ccccc1)Cc1nnnn1Cc1ccco1)OCCO3 | / | 3 | -4% | 48 | ? | ?
Cc1ccc2cc(C(c3nnnn3Cc3ccccc3)N3CCc4ccccc43)c(=O)[nH]c2c1C (stereo not drawn) | / | -1 | -5% | -11 | 10µM* | 7%
Cc1cc(C)n2nc(SCC(=O)NC3(C#N)CCCCC3)nc2n1 | / | / | -14% | / | / | /
CCOC(=O)c1cnc(-n2nc(C)cc2C)nc1Oc1ccccc1F | 20% | -1 | 11% | 6 | 3% | 1%
CCOC(=O)C1=CCC(c2ccccc2C(F)(F)F)N(S(=O)(=O)c2ccc(C)cc2)C1 (stereo not drawn) | / | / | 8% | / | / | /
COc1ccc(-n2c(-c3ccc(Br)cc3)nc(=S)c3c2CCCC3)cc1 | ? | 1 | -7% | -4 | 7% | 4%
COC(=O)N1C(=O)[C@](Cc2ccccc2)(c2ccccc2)N1C(=O)OC | 31% | 21* | -4% | 5 | 32% | 16%
CC(=O)N1CCc2cc(S(=O)(=O)C(C)CC(=O)NCc3ccco3)ccc21 (stereo not drawn) | / | / | -3% | / | / | /
CSc1ccccc1C(=O)NC1CCSc2ccccc21 (stereo not drawn) | -9% | 9 | -11% | 25 | -11% | -8%
COc1ccc(C(C(=O)NC2CCCC2)N(C(=O)c2snc(C(N)=O)c2N)c2cc(C)ccc2OC)cc1OC (stereo not drawn) | ? | -3 | 7% | 16 | ? | 0%
CC1CCN(S(=O)(=O)c2ccc3c(c2)N(CC(=O)NCCN2C(C)CCCC2C)C(=O)CS3)CC1 (stereo not drawn) | 82% | 1 | -10% | -5 | ? | 4%
Cc1ccccc1-c1cccc([C@@H]2C[C@H]3C(CN2)CON3C)c1 (stereo partly drawn) | / | / | -2% | / | / | ?
NC(=O)c1ccccc1OCCOCCOCCOc1ccccc1C(N)=O | / | -3 | 27% | -14 | 5% | 2%
Cc1cccc(OCC(=O)NNC(=O)c2ccc3nc[nH]c3c2)c1 | -6% | / | 61% | / | 16% | 1%
S=C(NC1CCCC1)N1CCN(c2cccc(Cl)c2)CC1 | 3% | 1 | -3% | -11 | -4% | 13µM*
COc1ccc(/C=C/C(=O)OCC(=O)Nc2cc(S(=O)(=O)N(C)C)ccc2Cl)cc1 | 24% | 13* | -19% | 58* | 43% | 11%
Cn1ncc(Cl)c1C(=O)N1CCN(S(=O)(=O)c2ccc(Cl)s2)CC1 | 67% | 10 | -1% | 6 | 0% | 0%
CSCc1c(C(=O)Nc2ccc(N3CCOCC3)cc2)oc2ccccc12 | -11% | 8 | -21% | -8 | / | 1%
Oc1ccc2ccccc2c1N=Nc1ccc(F)cc1 | ? | -1 | 1.4µM* | -4 | -3% | -14%
Cc1cccc2[nH]c(SCC(=O)N3CCOCC3)nc12 | ? | 21 | 18% | 109* | 15% | 17%
Cn1cc(S(=O)(=O)Nc2ccc3c(c2)OCCO3)cn1 | ? | 44* | 9% | 103* | 146% | -7%
CC(=O)c1ccc2oc3ccccc3c(=O)c2c1 | 131% | 15 | -1% | 17* | 78% | -3%
c1ccc(OCCOc2ncnc3sccc23)cc1 | 5% | 38* | 10% | 69* | 67% | 20%
O=C(Cn1cnc2ccccc2c1=O)N1CCN(c2ccccc2)CC1 | -4% | -1 | -4% | -2 | 0% | 13%
COc1ccccc1OCC(=O)NCC1CCCCC1 | 54% | 12 | 0% | 46 | 37% | 9%
O=c1[nH]c(=S)[nH]c2c1C(c1ccc(Br)cc1)c1c([nH]c(=S)[nH]c1=O)O2 | 6% | 0 | 35µM* | -6 | 30% | 15%
NC(=O)C(C(=O)/C=C/c1ccc(Cl)cc1)=C1SCCS1 | 8.3µM* | 15* | 2% | 39 | ? | ?

Screening results as filed in PubChem.
